# The source made the active and inactive calls. Rule for the calls: active = hit-call score of the fitted dose curve at least 0.9, where 1 is the maximum; inactive = score below 0.9.
# Read-out: Protein phosphatase 2A (PPP2R4), PTPA (gene 5524)
# Test: LTEA_HepaRG_PPP2R4: Life Technologies and Expression Analysis (LTEA) Assay for Protein phosphatase 2A (PPP2R4) using HepaRG (AID 2283522)
# Settings: mRNA level, 48 h; actives raise or lower the signal
# Method: LTEA_HepaRG is a cell based, multiplexed-readout assay that uses HepaRG, a human liver cell line, with measurements taken at 48 hours after chemical dosing on a 96-well plate.LTEA_HepaRG_PPP2R4 is one of 102 assay component(s) measured in the LTEA HepaRG cell culture assay. It is a marker of Cell proliferation, survival, death.Data from the assay component LTEA_HepaRG_PPP2R4 was analyzed into 1 endpoint. This assay endpoint, LTEA_HepaRG_PPP2R4, was analyzed with bidirectional fitting relative to DMSO as the negative control and baseline of activity. Using a type of inducible reporter, measures of mRNA induction for gain or loss-of-signal activity can be used to understand regulation of transcription factor activity. To generalize the intended target to other relatable targets, this assay endpoint is annotated to the phosphatase intended target family, where the subfamily is serine/threonine phosphatase.
# A total of 1060 chemcials from the ToxCast library were tested in eight-point concentration-response experiments. Cell culture and cytotoxicity assays were conducted at Thermo Fisher Scientific's Custom Services facility (Madison, WI). A single lot of human HepaRG cells (Thermo Fisher Scientific, Frederick, MD) was used for the cell culture experiments. 96-well format collagen type I coated plates of human HepaRG cells were prepared using established methods. Briefly, cryopreserved HepaRG cells were thawed, plated at a density of approximately 100,000 cells/well in HepaRG Thaw, Plate, and General Purpose media (HPRG770, Thermo Fisher Scientific), and incubated for 48 hours. 0.5% DMSO was selected as vehicle control to balance the requisite need of DMSO in HepaRG cultures to maintain differentiation (for example, baseline metabolism, proportions of hepatocytes vs. cholangiocytes), while enabling further hepatic receptor pathway activation (for example, PXR and CAR) in response to chemical exposure. 48 hours after plating, the culture medium was replaced with HepaRG Serum-Free Incudtion Media. Cells were exposed to each test chemical in duplicate and maintained in CO2 incubators for another 48 hours. Chemical plates were thawed to room temperature and 200x concentrations of treatment groups were prepared. 8-point conentration-reponse curves were made with the highest exposure at 100 uM, followed by half-log dilutions, all in 0.5% DMSO. Each test plate contained variouse controls, induction positive controls (1mM phenobarbital), cytotoxicity positive controls ([…] aflatoxin B1), vehicle controls (0.5% DMSO), and total lysis controls (0.5% DMSO). Cell morphology images were taken using an Essen IncuCyte FLR automated microscope, with six 96-well plates imaged in about 24 minutes. Images were captured and exported and JPEG files. Spent culture media was transfered to black-well plates for the LDH assay, and remaining media was sorted at -80 C for later use. Cells were treated with RLT buffer and frozen until shipped for gene expression analysis. Total RNA was isolated from the cell suspension in 75 uL of Buffer RLT (Qiagen, Germantown, MD 20874) by Quintiles/Expression Analysis (Durham, NC) using a custom isolation procedure. Total RNA from each plate well was transferred to a preamplification plate. Fluidigm's 96.96 Dynamic ArrayTM (Fluidigm, Amsterdam, the Netherlands) technology was used for gene expression analyses by quantitative reverse transcription polymerase chain reaction (qRT-PCR, performed by Quintiles/Expression Analysis, Durham, NC)89. Standard TaqManTM Assays (Applied Biosystems/ThermoFisher Scientific, Foster City, CA) were used to assess the expression of 93 genes selected based on their selectivity and sensitivity to important hepatic receptors known to be modulated by environmental chemicals; importance in human hepatocyte functionality; and hepatotoxicity. […]
SMILES,AC50,outcome
N=C(N)c1ccc(OCCCCCOc2ccc(C(=N)N)cc2)cc1,28.4 µM (active),–
CCC(C)c1ccccc1O (stereo not given),–,inactive
O=C(c1ccccc1)c1ccccc1,–,inactive
OCC(CO)(CBr)CBr,–,inactive
CS(=O)(=O)c1ccc([C@@H](CC2CCCC2)C(=O)Nc2cnccn2)cc1Cl,50 µM (active),–
CN(C)CCOC(c1ccccc1)c1ccccc1,–,inactive
O=C1NS(=O)(=O)c2ccccc21,–,inactive
O=C(CCCN1CCC(O)(c2ccc(Cl)cc2)CC1)c1ccc(F)cc1,–,inactive
Cc1[nH]nc2c1N=C(c1ccccc1Cl)c1cc([N+](=O)[O-])ccc1N2,–,inactive
CC(=O)Nc1ccc(O)cc1,–,inactive
CN(Cc1cnc2nc(N)nc(N)c2n1)c1ccc(C(=O)N[C@@H](CCC(=O)O)C(=O)O)cc1,–,inactive
CCCCc1oc2ccccc2c1C(=O)c1cc(I)c(OCCN(CC)CC)c(I)c1,–,inactive
CCCCCCCCCCCCCCC,–,inactive
CCCCC=O,–,inactive
CCCCC(CC)C(=O)O (stereo not given),–,inactive

# From PubChem BioAssay (EPA / NIEHS)
